Assay results as given in PubChem BioAssay (NCATS).
Records with an inconclusive call do not appear. Activity calls are given as the source filed them. Calls follow the shape of the dose curve; as a rule, active = well fitted cell-killing curve with a large enough effect; inconclusive = small, poorly fitted or top-dose-only effect; inactive = flat fitted curve, though single readings scatter.
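Also: 0% = DMSO only and -100% = 100 µM tamoxifen.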

Experiment: Cell Viability - Renal Proximal Tubule (AID 545);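 also: cells exposed to compound for 40 hours; nearly all actives have a fitted effect of over 40% in size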
Settings: renal proximal tubule cells viability, primary cells of rat origin; series mostly up to 91.7 µM; activity change, negative = cytotoxicity: at the top concentration
Method in brief: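 Primary rat renal proximal tubule cells (1000/well) were treated with compounds for 40 hr at 37 °C in complete medium. Intracellular ATP was measured by CellTiter-Glo luminescence, and AC50 values came from Hill-equation fits of concentration-response data.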
In the case of `CCC1CO1` (stereo not given), the “activity change, negative = cytotoxicity” value was -17.3% (inactive).
With `FC(F)(F)c1cccc(Cl)c1` the “activity change, negative = cytotoxicity” value was -7.13% (inactive).
With `CC(=O)Nc1ccc(C)cc1` the “activity change, negative = cytotoxicity” value was -8.64% (inactive).
For `C=Cc1ccccn1`, the “activity change, negative = cytotoxicity” value was -3.61% (inactive).
For `CCNc1ccccc1`, the “activity change, negative = cytotoxicity” value was -7.84% (inactive).
With `Cc1ccccc1Br` the “activity change, negative = cytotoxicity” value was -5.42% (inactive).
In the case of `O=C(O)CNC(=O)c1ccc([N+](=O)[O-])cc1`, the “activity change, negative = cytotoxicity” value was -10.8% (inactive).
In the case of `CCCCC/C=C/C=C/C=O`, the “activity change, negative = cytotoxicity” value was 2.99% (inactive).
In the case of `C=C(C)C(=O)OCC(C)C`, the “activity change, negative = cytotoxicity” value was -6.83% (inactive).
With `C[C@@H]1CC2(OC[C@]3(C)O[C@H]23)O[C@H]2C[C@@]3(C)[C@@H]4CC[C@H]5C(C)(C)C(O[C@@H]6OC[C@@H](O)[C@H](O)[C@H]6O)CC[C@@]56C[C@@]46CC[C@]3(C)[C@@H]12` (stereo not given in full) the “activity change, negative = cytotoxicity” value was -23.7% (inactive).
In the case of `C/C=C1\CC2C=CC1C2` (stereo not given), the “activity change, negative = cytotoxicity” value was -8.91% (inactive).
With `CCC(O)C(C)(C)C` (stereo not given) the “activity change, negative = cytotoxicity” value was -4.73% (inactive).
In the case of `CC(=O)OCc1ccco1`, the “activity change, negative = cytotoxicity” value was -5.43% (inactive).
With `Cc1c(N)cccc1[N+](=O)[O-]` the “activity change, negative = cytotoxicity” value was -6.56% (inactive).
In the case of `ClC/C=C/CCl`, the “activity change, negative = cytotoxicity” value was 0.0383% (inactive).
For `N#CCc1ccccc1[N+](=O)[O-]`, the “activity change, negative = cytotoxicity” value was -3.78% (inactive).
In the case of `Cc1cccc(C)c1[N+](=O)[O-]`, the “activity change, negative = cytotoxicity” value was -2.97% (inactive).
In the case of `Cc1ccc2ccccc2c1[N+](=O)[O-]`, the “activity change, negative = cytotoxicity” value was 0.92% (inactive).
For `CCCOCC(C)O` (stereo not given), the “activity change, negative = cytotoxicity” value was -5.8% (inactive).
In the case of `CSc1ccc(C=O)cc1`, the “activity change, negative = cytotoxicity” value was -1.2% (inactive).
For `CC(O)COC(C)(C)C` (stereo not given), the “activity change, negative = cytotoxicity” value was 0.625% (inactive).
In the case of `Fc1ccccc1`, the “activity change, negative = cytotoxicity” value was -5.89% (inactive).
In the case of `NC(=O)NC(N)=O`, the “activity change, negative = cytotoxicity” value was 8.4% (inactive).
In the case of `C=CC(=O)NC(C)C`, the “activity change, negative = cytotoxicity” value was -2.23% (inactive).
For `CCOC(=O)C(C)C(C)=O` (stereo not given), the “activity change, negative = cytotoxicity” value was 0.477% (inactive).
In the case of `O=C(O)c1ccc(Cl)cc1Cl`, the “activity change, negative = cytotoxicity” value was -3.32% (inactive).
In the case of `C=C(C)C1CC=C(C)C(OC(C)=O)C1` (stereo not given), the “activity change, negative = cytotoxicity” value was 2.35% (inactive).
With `O=C(O)c1ccccc1Cl` the “activity change, negative = cytotoxicity” value was -5.4% (inactive).
For `CCOCCOCC`, the “activity change, negative = cytotoxicity” value was -3.38% (inactive).
For `CCCCCCCCN`, the “activity change, negative = cytotoxicity” value was 2.82% (inactive).
For `CC(C)=CCC/C(C)=C/C=O`, the “activity change, negative = cytotoxicity” value was -5.45% (inactive).
With `C/C=C(/C)C#N` the “activity change, negative = cytotoxicity” value was 7.39% (inactive).
In the case of `CC(C)(c1cc(Br)c(OCC(Br)CBr)c(Br)c1)c1cc(Br)c(OCC(Br)CBr)c(Br)c1` (stereo not given), the “activity change, negative = cytotoxicity” value was 1.22% (inactive).
In the case of `Cc1cc(C(=O)O)ccc1[N+](=O)[O-]`, the “activity change, negative = cytotoxicity” value was -0.673% (inactive).
For `CN(C)CCCNCCCN`, the “activity change, negative = cytotoxicity” value was -5.67% (inactive).

Experiment: Cell Viability - Mesenchymal (AID 546);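 also: cells exposed to compound for 40 hours before reading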
Settings: mesenchymal cells viability, qHTS; series mostly up to 91.7 µM; activity change, negative = cytotoxicity: at the top concentration
Method in brief: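 Normal human renal glomerulus-derived kidney mesenchymal cells, 1000 per well in complete medium, were treated with compounds for 40 hr at 37 °C. Viability was read as intracellular ATP by CellTiter-Glo luminescence; AC50 values came from Hill-equation fits of qHTS concentration-response data.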
For `CCC1CO1` (stereo not given), the “activity change, negative = cytotoxicity” value was -1.8% (inactive).
With `FC(F)(F)c1cccc(Cl)c1` the “activity change, negative = cytotoxicity” value was -1.79% (inactive).
With `O=Nc1ccc(NO)cc1` the “activity change, negative = cytotoxicity” value was 4.68% (inactive).
For `CC(=O)Nc1ccc(C)cc1`, the “activity change, negative = cytotoxicity” value was -3.38% (inactive).
With `C=Cc1ccccn1` the “activity change, negative = cytotoxicity” value was 8.1% (inactive).
With `CCNc1ccccc1` the “activity change, negative = cytotoxicity” value was 10.8% (inactive).
With `Cc1ccccc1Br` the “activity change, negative = cytotoxicity” value was -4.97% (inactive).
In the case of `O=C(O)CNC(=O)c1ccc([N+](=O)[O-])cc1`, the “activity change, negative = cytotoxicity” value was -9.84% (inactive).
For `CCCCC/C=C/C=C/C=O`, the “activity change, negative = cytotoxicity” value was 1.63% (inactive).
With `C=C(C)C(=O)OCC(C)C` the “activity change, negative = cytotoxicity” value was 8.76% (inactive).
With `C[C@@H]1CC2(OC[C@]3(C)O[C@H]23)O[C@H]2C[C@@]3(C)[C@@H]4CC[C@H]5C(C)(C)C(O[C@@H]6OC[C@@H](O)[C@H](O)[C@H]6O)CC[C@@]56C[C@@]46CC[C@]3(C)[C@@H]12` (stereo not given in full) the “activity change, negative = cytotoxicity” value was -6.84% (inactive).
For `c1ccc2n[nH]nc2c1`, the “activity change, negative = cytotoxicity” value was -10% (inactive).
With `C/C=C1\CC2C=CC1C2` (stereo not given) the “activity change, negative = cytotoxicity” value was -3.55% (inactive).
In the case of `CCC(O)C(C)(C)C` (stereo not given), the “activity change, negative = cytotoxicity” value was -1.95% (inactive).
For `CCOC(=O)OCC`, the “activity change, negative = cytotoxicity” value was 0.183% (inactive).
For `CC(=O)OCc1ccco1`, the “activity change, negative = cytotoxicity” value was -7.61% (inactive).
For `COc1ccccc1[N+](=O)[O-]`, the “activity change, negative = cytotoxicity” value was -9.23% (inactive).
In the case of `CCCCC(CC)COCC1CO1` (stereo not given), the “activity change, negative = cytotoxicity” value was -4.39% (inactive).
In the case of `Cc1c(N)cccc1[N+](=O)[O-]`, the “activity change, negative = cytotoxicity” value was -1.8% (inactive).
In the case of `ClC/C=C/CCl`, the “activity change, negative = cytotoxicity” value was 6.57% (inactive).
For `N#CCc1ccccc1[N+](=O)[O-]`, the “activity change, negative = cytotoxicity” value was -1.87% (inactive).
In the case of `Cc1cccc(C)c1[N+](=O)[O-]`, the “activity change, negative = cytotoxicity” value was 7.66% (inactive).
In the case of `Cc1ccc2ccccc2c1[N+](=O)[O-]`, the “activity change, negative = cytotoxicity” value was -1.66% (inactive).
With `CCCOCC(C)O` (stereo not given) the “activity change, negative = cytotoxicity” value was -3.11% (inactive).
With `CSc1ccc(C=O)cc1` the “activity change, negative = cytotoxicity” value was 5.54% (inactive).
In the case of `CC(O)COC(C)(C)C` (stereo not given), the “activity change, negative = cytotoxicity” value was 12.5% (inactive).
In the case of `Fc1ccccc1`, the “activity change, negative = cytotoxicity” value was -1.04% (inactive).
In the case of `NC(=O)NC(N)=O`, the “activity change, negative = cytotoxicity” value was 12.1% (inactive).
With `C=CC(=O)NC(C)C` the “activity change, negative = cytotoxicity” value was 3.82% (inactive).
In the case of `CCOC(=O)C(C)C(C)=O` (stereo not given), the “activity change, negative = cytotoxicity” value was 2.54% (inactive).
In the case of `O=C(O)c1ccc(Cl)cc1Cl`, the “activity change, negative = cytotoxicity” value was -2.07% (inactive).
For `C=C(C)C1CC=C(C)C(OC(C)=O)C1` (stereo not given), the “activity change, negative = cytotoxicity” value was 4.52% (inactive).
In the case of `O=C(O)c1ccccc1Cl`, the “activity change, negative = cytotoxicity” value was 4.89% (inactive).
With `CCOCCOCC` the “activity change, negative = cytotoxicity” value was 5.75% (inactive).
In the case of `CCCCCCCCN`, the “activity change, negative = cytotoxicity” value was 2.77% (inactive).
With `CC(C)=CCC/C(C)=C/C=O` the “activity change, negative = cytotoxicity” value was 0.552% (inactive).
In the case of `C/C=C(/C)C#N`, the “activity change, negative = cytotoxicity” value was 4.7% (inactive).
With `CC(C)(c1cc(Br)c(OCC(Br)CBr)c(Br)c1)c1cc(Br)c(OCC(Br)CBr)c(Br)c1` (stereo not given) the “activity change, negative = cytotoxicity” value was 11.1% (inactive).
In the case of `Cc1cc(C(=O)O)ccc1[N+](=O)[O-]`, the “activity change, negative = cytotoxicity” value was 17.3% (inactive).
In the case of `CN(C)CCCNCCCN`, the “activity change, negative = cytotoxicity” value was 3.67% (inactive).
